# Assays:
# [1] = target: T1, Muscle, skeletal receptor tyrosine-protein kinase (Homo sapiens) (UniProt O15146); details: at 1 µM
# T1 sequence (whole entry): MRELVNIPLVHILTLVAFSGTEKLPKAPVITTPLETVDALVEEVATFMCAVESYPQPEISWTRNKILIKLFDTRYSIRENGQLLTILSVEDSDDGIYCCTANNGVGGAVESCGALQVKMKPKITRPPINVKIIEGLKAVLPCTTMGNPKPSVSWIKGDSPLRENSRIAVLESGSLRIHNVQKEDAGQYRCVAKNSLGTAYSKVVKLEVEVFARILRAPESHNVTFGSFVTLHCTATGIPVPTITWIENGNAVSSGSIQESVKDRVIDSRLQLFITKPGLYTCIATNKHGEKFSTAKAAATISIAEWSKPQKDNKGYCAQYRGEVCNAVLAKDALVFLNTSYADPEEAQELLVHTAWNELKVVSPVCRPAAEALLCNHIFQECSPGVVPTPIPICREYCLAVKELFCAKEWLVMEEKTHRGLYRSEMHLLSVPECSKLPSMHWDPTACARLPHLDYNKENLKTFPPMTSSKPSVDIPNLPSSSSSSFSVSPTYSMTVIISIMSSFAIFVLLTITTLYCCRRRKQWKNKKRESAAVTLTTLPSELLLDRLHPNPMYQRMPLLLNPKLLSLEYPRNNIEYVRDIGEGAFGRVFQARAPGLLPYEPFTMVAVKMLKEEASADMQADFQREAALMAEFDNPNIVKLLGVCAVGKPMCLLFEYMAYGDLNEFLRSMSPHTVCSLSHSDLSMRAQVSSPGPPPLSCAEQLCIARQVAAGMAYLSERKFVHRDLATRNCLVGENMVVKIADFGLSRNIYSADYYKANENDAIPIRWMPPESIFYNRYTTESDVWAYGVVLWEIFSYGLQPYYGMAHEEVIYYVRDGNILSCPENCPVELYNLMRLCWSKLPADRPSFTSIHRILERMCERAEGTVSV
# [2] = target: T1, Muscle, skeletal receptor tyrosine-protein kinase (Homo sapiens); details: at 10 µM
# [3] = target: T2, Serine/threonine-protein kinase Nek11 (Homo sapiens) (UniProt Q8NG66); details: at 1 µM
# T2 sequence (whole entry): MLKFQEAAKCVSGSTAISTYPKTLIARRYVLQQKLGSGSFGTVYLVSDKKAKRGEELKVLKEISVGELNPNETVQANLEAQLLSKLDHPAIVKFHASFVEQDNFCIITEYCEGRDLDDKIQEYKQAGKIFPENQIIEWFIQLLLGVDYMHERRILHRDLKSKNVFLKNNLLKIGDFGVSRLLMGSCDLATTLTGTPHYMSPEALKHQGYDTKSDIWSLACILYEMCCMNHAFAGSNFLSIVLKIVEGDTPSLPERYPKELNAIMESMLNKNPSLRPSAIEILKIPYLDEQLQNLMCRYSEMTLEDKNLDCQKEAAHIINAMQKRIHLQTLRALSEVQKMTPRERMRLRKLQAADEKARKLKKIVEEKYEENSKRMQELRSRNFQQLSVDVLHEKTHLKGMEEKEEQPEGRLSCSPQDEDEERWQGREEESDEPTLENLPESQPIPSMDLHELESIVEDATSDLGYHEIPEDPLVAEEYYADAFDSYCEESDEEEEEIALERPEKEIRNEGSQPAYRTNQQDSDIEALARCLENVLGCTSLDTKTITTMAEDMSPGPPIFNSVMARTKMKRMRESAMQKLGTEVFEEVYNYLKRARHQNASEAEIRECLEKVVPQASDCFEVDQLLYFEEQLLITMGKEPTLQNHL
# [4] = target: T3, Serine/threonine-protein kinase Nek2 (Homo sapiens) (UniProt P51955); details: at 1 µM
# T3 sequence (whole entry): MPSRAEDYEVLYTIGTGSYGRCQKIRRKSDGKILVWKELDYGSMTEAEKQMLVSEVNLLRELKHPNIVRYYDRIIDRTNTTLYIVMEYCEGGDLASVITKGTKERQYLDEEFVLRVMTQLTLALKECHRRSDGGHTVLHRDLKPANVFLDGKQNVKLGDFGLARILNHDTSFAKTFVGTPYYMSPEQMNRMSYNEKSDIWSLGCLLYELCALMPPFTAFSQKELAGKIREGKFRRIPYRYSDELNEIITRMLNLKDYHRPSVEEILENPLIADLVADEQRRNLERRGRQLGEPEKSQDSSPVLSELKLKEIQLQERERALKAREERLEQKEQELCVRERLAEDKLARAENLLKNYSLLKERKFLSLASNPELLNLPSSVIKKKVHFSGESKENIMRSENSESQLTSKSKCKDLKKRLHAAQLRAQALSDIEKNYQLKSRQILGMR
# [5] = target: T3, Serine/threonine-protein kinase Nek2 (Homo sapiens); details: at 10 µM
# [6] = target: T4, Serine/threonine-protein kinase Nek3 (Homo sapiens) (UniProt P51956); details: at 1 µM
# T4 sequence (whole entry): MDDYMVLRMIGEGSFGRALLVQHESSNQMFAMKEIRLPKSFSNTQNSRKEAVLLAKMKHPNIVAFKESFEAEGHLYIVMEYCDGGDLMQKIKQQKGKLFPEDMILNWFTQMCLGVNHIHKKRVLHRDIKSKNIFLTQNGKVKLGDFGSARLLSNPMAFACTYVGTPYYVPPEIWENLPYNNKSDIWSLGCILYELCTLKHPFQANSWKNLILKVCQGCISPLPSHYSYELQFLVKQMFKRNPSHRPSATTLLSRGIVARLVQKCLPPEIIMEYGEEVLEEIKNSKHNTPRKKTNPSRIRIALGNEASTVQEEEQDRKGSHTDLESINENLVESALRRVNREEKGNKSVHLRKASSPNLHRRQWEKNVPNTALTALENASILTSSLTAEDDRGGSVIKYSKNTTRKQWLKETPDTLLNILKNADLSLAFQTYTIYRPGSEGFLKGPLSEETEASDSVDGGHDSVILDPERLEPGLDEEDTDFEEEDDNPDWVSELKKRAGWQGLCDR
# [7] = target: T4, Serine/threonine-protein kinase Nek3 (Homo sapiens); details: at 10 µM
# [8] = target: Serine/threonine-protein kinase tousled-like 2 (Homo sapiens) (UniProt Q86UE8); details: at 1 µM
# [9] = target: Serine/threonine-protein kinase tousled-like 2 (Homo sapiens) (UniProt Q86UE8); details: at 10 µM
# [10] = target: T2, Serine/threonine-protein kinase Nek11 (Homo sapiens); details: at 10 µM
# Serine/threonine-protein kinase tousled-like 2 (Homo sapiens), sequence (Q86UE8 whole entry, looked up): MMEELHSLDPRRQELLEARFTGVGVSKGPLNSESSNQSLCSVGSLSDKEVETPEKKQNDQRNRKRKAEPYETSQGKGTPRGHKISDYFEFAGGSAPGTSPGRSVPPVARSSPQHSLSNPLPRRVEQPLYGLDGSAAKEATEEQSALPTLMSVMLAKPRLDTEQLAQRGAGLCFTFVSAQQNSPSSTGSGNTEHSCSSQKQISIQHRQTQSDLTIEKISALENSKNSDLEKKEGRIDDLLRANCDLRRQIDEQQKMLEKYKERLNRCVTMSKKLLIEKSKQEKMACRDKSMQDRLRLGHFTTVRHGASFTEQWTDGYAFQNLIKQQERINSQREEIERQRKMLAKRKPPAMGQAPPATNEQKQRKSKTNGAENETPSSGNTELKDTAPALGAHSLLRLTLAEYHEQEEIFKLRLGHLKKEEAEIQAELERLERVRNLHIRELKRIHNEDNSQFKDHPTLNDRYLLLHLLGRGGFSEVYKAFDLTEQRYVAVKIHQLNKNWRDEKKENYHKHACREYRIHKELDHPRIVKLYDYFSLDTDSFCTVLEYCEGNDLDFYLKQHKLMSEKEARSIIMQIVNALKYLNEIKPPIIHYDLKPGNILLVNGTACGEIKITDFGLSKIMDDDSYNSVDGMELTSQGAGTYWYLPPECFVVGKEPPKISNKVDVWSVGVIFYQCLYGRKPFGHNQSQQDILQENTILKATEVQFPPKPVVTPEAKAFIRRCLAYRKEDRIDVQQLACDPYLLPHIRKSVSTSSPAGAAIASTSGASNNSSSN
smiles,measurement,setting,value
Nc1ncnc2c1c(-c1ccc(Oc3ccccc3)cc1)cn2C1CCCC1,residual activity,[1],83%
same,residual activity,[2],37%
same,residual activity,[3],102%
same,residual activity,[4],77%
same,residual activity,[5],69%
same,residual activity,[6],105%
same,residual activity,[7],55%
same,residual activity,[8],92%
same,residual activity,[9],82%
COc1cc2nccc(Oc3ccc(NC(=O)Nc4cc(C)on4)c(Cl)c3)c2cc1OC,residual activity,[1],17%
same,residual activity,[2],3%
same,residual activity,[3],77%
same,residual activity,[8],104%
same,residual activity,[9],100%
Cc1cc(C)c(/C=C2\C(=O)Nc3ccccc32)[nH]1,residual activity,[2],12%
same,residual activity,[10],98%
same,residual activity,[7],106%
same,residual activity,[8],105%
same,residual activity,[9],62%
O=S(=O)(c1cccc2cnccc12)N1CCCNCC1,residual activity,[5],100%
CCOC(=O)c1c(C)[nH]c(/C=C2\C(=O)Nc3ccccc32)c1C,residual activity,[3],97%
same,residual activity,[10],98%
same,residual activity,[9],98%
O=C(c1ccccc1)c1ccc(N2CCOCC2)cc1O,residual activity,[2],86%
same,residual activity,[3],89%
same,residual activity,[4],90%
O=c1cc(N2CCOCC2)oc2c(-c3ccccc3)cccc12,residual activity,[4],81%
COc1ccc(COc2ccc(Cc3cnc(N)nc3N)cc2OC)cc1,residual activity,[3],110%
same,residual activity,[10],115%
N#C/C(=C1/Nc2ccccc2S1)c1ccnc(NCCc2cccnc2)n1,residual activity,[3],45%
same,residual activity,[10],6%
same,residual activity,[5],82%
O=C1NC(=O)C(c2cn(CCCO)c3ncccc23)=C1c1cnccn1,residual activity,[1],81%
same,residual activity,[2],84%
same,residual activity,[3],72%
same,residual activity,[10],82%
same,residual activity,[8],98%
same,residual activity,[9],82%
O=C1NC(=O)C(c2c[nH]c3ccccc23)=C1c1c[nH]c2ccccc12,residual activity,[2],60%
same,residual activity,[3],63%
same,residual activity,[10],59%
same,residual activity,[8],51%
same,residual activity,[9],9%
O=C1Cc2c([nH]c3ccc(Br)cc23)-c2ccccc2N1,residual activity,[1],42%
same,residual activity,[2],3%
same,residual activity,[4],95%
same,residual activity,[5],80%
same,residual activity,[6],81%
same,residual activity,[7],72%
same,residual activity,[8],89%
same,residual activity,[9],78%
Nc1ncnc2[nH]nc(Nc3ccc(F)cc3)c12,residual activity,[2],76%
same,residual activity,[3],57%
same,residual activity,[10],42%
same,residual activity,[6],82%
same,residual activity,[7],81%
same,residual activity,[8],105%
COc1cc2ncnc(Nc3cccc(Cl)c3)c2cc1OC,residual activity,[1],121%
same,residual activity,[2],101%
same,residual activity,[5],111%
same,residual activity,[6],111%
same,residual activity,[8],119%
same,residual activity,[9],101%
COc1ccc(CNC(=O)Nc2ncc([N+](=O)[O-])s2)cc1,residual activity,[1],68%
same,residual activity,[2],67%
same,residual activity,[3],51%
same,residual activity,[10],66%
same,residual activity,[9],74%
O=C(Nc1nc2ccccc2n1CCN1CCOCC1)c1cccc([N+](=O)[O-])c1,residual activity,[3],84%
same,residual activity,[10],74%
same,residual activity,[4],75%
same,residual activity,[6],106%
same,residual activity,[7],85%
O=c1c(-c2ccc(F)cc2)c(-c2ccncc2)[nH]n1-c1ccc(Cl)cc1,residual activity,[3],81%
same,residual activity,[10],78%
Nc1nccc(-c2c(-c3ccc(F)cc3)ncn2C2CCNCC2)n1,residual activity,[3],68%
same,residual activity,[10],77%
Fc1ccc(-c2nc3n(c2-c2ccncc2)CCS3)cc1,residual activity,[3],77%
same,residual activity,[10],83%
Nc1ncnc2c1cnn2-c1ccccc1,residual activity,[2],88%
same,residual activity,[3],79%
same,residual activity,[10],88%
same,residual activity,[4],83%
same,residual activity,[5],99%
same,residual activity,[7],91%
NC(=O)c1ccc(-c2nc(-c3ccc4c(c3)OCCO4)c(-c3ccccn3)[nH]2)cc1,residual activity,[3],57%
same,residual activity,[10],65%
same,residual activity,[4],95%
same,residual activity,[5],91%
same,residual activity,[6],85%
same,residual activity,[7],93%
same,residual activity,[8],91%
same,residual activity,[9],87%
O=C(O)/C=C/c1cc(Br)c(Br)c(Br)c1Br,residual activity,[1],106%
same,residual activity,[2],98%
same,residual activity,[3],85%
same,residual activity,[10],54%
same,residual activity,[6],81%
same,residual activity,[7],108%
same,residual activity,[8],101%
same,residual activity,[9],93%
N#C/C(=C\c1ccc(O)c(O)c1)C(=O)NCc1ccccc1,residual activity,[3],103%
same,residual activity,[10],103%
same,residual activity,[9],85%

# — ChEMBL document CHEMBL2218924, “A broad activity screen in support of a chemogenomic map for kinase signalling research and drug discovery” (Biochem J, 2013)
